Measured values published in PubChem BioAssay AID1851 (National Center for Advancing Translational Sciences (NCATS), 2009).
The campaign covered roughly 16,000 compounds. About 4,000 (25%) were called active. About 26% were inconclusive and are not listed. Calls come from the whole dose curve; as a rule, active = well fitted curve in the direction sought with a large enough effect; inconclusive = small, poorly fitted or top-dose-only effect, or effect the other way; inactive = no such curve, though single readings can be large or run the other way. Only a sample is shown.

Molecular target: Cytochrome P450 2C9 (Homo sapiens) (UniProt P11712)
Test: Cytochrome panel assay with activity outcomes
Conditions: recombinant CYP, pro-luciferin dealkylation, luminescence, p450-cyp2c9; series mostly up to 57.1 µM
% is set by controls: 0 for no effect and ±100 for the full control effect.

Cytochrome P450 2C9 (Homo sapiens), sequence (P11712 whole entry, looked up): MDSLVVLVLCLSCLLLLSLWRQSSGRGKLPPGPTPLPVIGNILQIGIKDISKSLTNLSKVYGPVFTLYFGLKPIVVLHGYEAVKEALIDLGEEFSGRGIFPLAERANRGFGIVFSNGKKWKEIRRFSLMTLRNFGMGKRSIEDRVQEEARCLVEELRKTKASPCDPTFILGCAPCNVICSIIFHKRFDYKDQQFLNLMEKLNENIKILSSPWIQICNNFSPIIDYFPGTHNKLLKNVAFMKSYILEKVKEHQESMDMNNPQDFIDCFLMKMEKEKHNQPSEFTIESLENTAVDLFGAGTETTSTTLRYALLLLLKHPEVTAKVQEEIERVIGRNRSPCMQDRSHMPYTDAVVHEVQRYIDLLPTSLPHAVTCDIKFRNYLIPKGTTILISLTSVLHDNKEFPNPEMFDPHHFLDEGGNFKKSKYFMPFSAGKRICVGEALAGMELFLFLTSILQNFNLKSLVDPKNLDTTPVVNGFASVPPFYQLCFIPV

AC50, active:
CCC(NC(=O)Nc1cc(OC)c(OC)c(OC)c1)(C(F)(F)F)C(F)(F)F 14.1 µM, Oc1ccc(C2Nc3cccc4cccc(c34)N2)c(O)c1 14.1 µM, CC(C)c1ccc(OCc2ccc(C(=O)N3CCN(c4ccccn4)CC3)cc2)cc1 3.16 µM, Cc1nc2ccccc2n1CC(=O)N/N=C\C=C\c1ccccc1 7.08 µM, Cc1noc(NS(=O)(=O)c2ccc(N/C=C\C(=O)c3ccc4c(c3)OCO4)cc2)c1C 14.1 µM, Cc1ccc(CC(=O)N2CCN(c3cccc(C(F)(F)F)c3)CC2)cc1 14.1 µM, N#C/C(=C\c1ccc(N2CCCC2)c([N+](=O)[O-])c1)c1nc2ccccc2[nH]1 2.51 µM, CC1=C(C(=O)OCc2ccccc2)C(c2cccnc2)c2c(n(C)c(=O)n(C)c2=O)N1 (configuration not stated) 4.47 µM, O=C(c1ccccc1)c1nc2ccccc2n(CCCn2c(=O)c(C(=O)c3ccccc3)nc3ccccc32)c1=O 0.2 µM, O=C1c2cccc3c(Nc4ccccc4Cl)c([N+](=O)[O-])cc(c23)C(=O)N1CCO 2.82 µM, O=C(NCCOC(=O)c1ccc(C(=O)OCCNC(=O)c2cccnc2)s1)c1cccnc1 3.98 µM, O=c1ccc(NS(=O)(=O)c2ccccc2)cn1Cc1ccc(Cl)c(Cl)c1 2.51 µM, COC(=O)c1c(-c2cc(OC)c(OC)c(OC)c2)c2ccc(OCc3ccccn3)cc2c(=O)n1-c1ccc(N)cc1 3.98 µM, CCOC(=O)c1c(-c2ccccc2)csc1NC(=O)c1cccc(N2C(=O)CCC2=O)c1 0.316 µM, COC(=O)C1(CC(C)C)C=C2C(=C(c3ccccc3)C(=O)C2C)CN1 (configuration not stated) 10 µM, COc1ccc(/C=C2/S/C(=N/N=C3\CC4CCC3(C)C4(C)C)NC2=O)cc1 (configuration not stated) 8.91 µM, Cc1ccc(CN(C(=O)c2cc3ccccc3oc2=O)C2CCS(=O)(=O)C2)cc1 (configuration not stated) 11.2 µM, Cc1cccc2cc(CN(Cc3ccccc3)C(=O)c3cccc(F)c3)c(Cl)nc12 2.24 µM, C#C[C@]1(O)CC[C@@H]2[C@H]3CCC4=CCCC[C@@H]4[C@@H]3CC[C@@]21C 10 µM, O=C(CC1C(=O)N(c2ccc(Cl)cc2)C(=S)N1CCc1ccncc1)Nc1ccc(F)cc1 (configuration not stated) 0.0631 µM, COc1ccc(NC(=S)N(CCc2nc3cc(C)c(C)cc3[nH]2)Cc2cccnc2)cc1 7.94 µM, CCOC(=O)Cc1csc(NC(=O)c2ccc(Cl)nc2)n1 11.2 µM, O=S(=O)(NCc1cc(-c2ccc(Cl)cc2)no1)c1ccc(Cl)cc1 3.98 µM, Cc1nn2c3c(cnc2c1-c1ccccc1)C(=O)CC(c1ccccc1)C3 (configuration not stated) 10 µM, O=C(C1CCCN(S(=O)(=O)c2cccc3nsnc23)C1)N1CC=C(c2ccccc2)CC1 (configuration not stated) 1.41 µM, CCCCC(=O)OCc1cn(-c2ccc(Cl)cc2)nn1 17.8 µM, CC1CCCC(n2c(=S)[nH]c3ccccc3c2=O)C1C (configuration not stated) 3.55 µM, CCOC(=O)COc1cc(OCC(=O)OCC)c2c(=O)cc(-c3ccccc3)oc2c1 8.91 µM, Cc1ccc(C2=C(Cl)C(=O)C(c3ccc(C)cc3)=C(Cl)C2=O)cc1 1.58 µM, CC(=O)N1N=C(c2cccc([N+](=O)[O-])c2)OC1c1ccccc1Cl (configuration not stated) 0.891 µM, COC(=O)C1CCN(CC(=O)Nc2sc3c(c2C#N)CCC3)CC1 5.62 µM, O=C(Cc1ccccc1)NCCSCc1ccc(Cl)cc1 3.98 µM, Cn1c(C(=O)Nc2ccccc2)cc2sccc21 20 µM, Cn1c(CC(=O)Nc2ccc(Cl)c(Cl)c2)nnc1SCC(=O)N1CCN(c2ccccc2)CC1 5.62 µM

AC50, inactive:
CNC(=S)Nc1ccc2nc(C)c(C)nc2c1, O=C(Nc1cccc(F)c1)N1CCC2(CCNCC2)CC1, NC(=O)/C(=N\O)c1ccccc1, COC(=O)N1CCC2(CC1)CCN(c1ncccn1)CC2, COc1ccc(N2C(=O)CSC2c2cccc(F)c2)c(OC)c1 (configuration not stated), Cn1cccc1CC(=O)N/N=C\c1cccs1, COc1ccc(NC(=O)N2CCC3(CC2)CCN(C(=O)c2cccn2C)CC3)cc1, O=C(Cc1ccccc1)NC1CCN(S(=O)(=O)c2ccc(C(=O)O)cc2)CC1, Cc1noc(C)c1C(=O)N1CCC2(CCCN(C(=O)Nc3cccc(F)c3)C2)CC1, CC1CCN(CC[C@@H]2CCCN2S(=O)(=O)c2cccc(O)c2)CC1, O=C1NCC2(CCN(CCc3ccccc3)CC2)O1, CN1CCN(S(=O)(=O)c2cc([N+](=O)[O-])ccc2N2CCCCCC2)CC1, CN1CCC(=NNC(=O)CSCc2ccccc2)CC1, CN(C)c1ncc2ncc(=O)n(C)c2n1, CCn1c(SCC(=O)OC)nnc1C1CCCCC1, CCn1cc(C(=O)O)c(=O)c2cc3c(cc21)OCO3, Cn1cccc1C(=O)N1CCC2(CCN(C(=O)Nc3cccc(F)c3)CC2)CC1, CC(C)NC[C@@H](O)COc1ccccc1-n1cccc1, O=C(O)CN(CCN(CC(=O)O)CC(=O)O)CCN(CC(=O)O)CC(=O)O, O=P(O)(CCc1ccccc1)C(O)c1ccccc1 (configuration not stated), COc1cccc(C2=NOC(C(=O)NCCN3CCOCC3)C2)c1 (configuration not stated), CC(C)CN1CCCC2(CCN(C(=O)c3csnn3)CC2)C1, CC/C(O)=C(\C#N)c1nnc2n1CCCCC2, N[C@H](C(=O)N[C@@H]1C(=O)N2C(C(=O)O)=C(Cl)CS[C@@H]12)c1ccccc1, CCCCCCCCCCCCCCC[C@@H](O)[C@@H](N)CO, O=C1c2ccccc2S(=O)(=O)N1CCCCN1CCN(c2ncccn2)CC1, Cc1nnc(SCC(=O)NCC2CCCCC2)n(N)c1=O, CCn1c(=O)cc(SCC(=O)N2CCN(C(=O)c3ccco3)CC2)c2ccccc21, N#CC(C#N)=C(N)/C(C#N)=C/c1ccc(O)cc1, CCc1ccccc1OC[C@@H](O)CN[C@H]1CCCc2ccccc21, Cn1cc(-c2nc3cnc(Oc4ccccc4)nc3n(C3CC3)c2=O)c2ccccc21, CN1CC[C@@]2(CCN3CCc4c(oc5ccccc45)[C@@H]3C2)N(C)C1=O, Cc1nc(-c2cccc(NC(=O)c3cc4cc(Br)ccc4oc3=O)c2)cs1, CCn1cc(C(=O)O)c(=O)c2cc(F)c(N3CCN[C@@H](C)C3)c(F)c21, CCS(=O)(=O)N1CCC(C(=O)NCc2ccco2)CC1, CCNc1ncc2nc(-c3cc(F)cc(F)c3)c(=O)n(-c3ccccc3)c2n1, O=C(CSCc1ccccc1Cl)NNC(=O)c1ccccc1, Cc1nc2cnc(Oc3ccccc3)nc2n(CCc2ccccc2)c1=O, C[C@@](N)(Cc1ccc(O)cc1)C(=O)O, COC(=O)N1CCC2(CC1)CN(C(=O)Nc1ccc(OC)cc1)C2, CC(N)=NCc1cccc(CN)c1, CN(C)/C(CN1CCN(C=O)CC1)=C1\N=C(c2ccccc2)OC1=O

activity, negative = inhibition, inactive:
CN(C)c1ncnc2ccc(-c3ccccc3C#N)cc12 -7.24% [at 2.29 µM], COc1ccccc1-c1ccc2ncnc(NCCNC(C)=O)c2c1 -2.65% [at 2.29 µM], O=C1C=C(Nc2nc(C(=O)O)cc(=O)[nH]2)c2ccccc2C1=O 8.04% [at 11.4 µM], Clc1ccccc1-c1nc(N2CCNCC2)c2ccccc2n1 2.98% [at 2.29 µM], O=c1n(-c2ccccc2)c(=O)n2n1CC[C@H]1/C(=N\OCc3ccccc3)[C@H]3O[C@@H]3[C@@H](O)[C@@H]12 25.1% [at 11.4 µM], c1ccc(CCNCc2ccco2)nc1 0.412% [at 11.4 µM], CCc1cc2c(nc1CC)CCN(CC/C(C)=N/O[C@@H](C)c1cn([C@@H]3COC[C@@H]3O)nn1)C2 18.9% [at 11.4 µM], O=C(O)[C@@H]1[C@@H](C(=O)Nc2ccccc2)[C@@H]2C=C[C@@H]1O2 12.3% [at 11.4 µM], Clc1ccccc1-c1ccc2ncnc(NC3CCNCC3)c2c1 20.4% [at 2.29 µM], CCN(CC)CCNc1ccc(CO)c2sc3ccccc3c(=O)c12 9.87% [at 25.6 µM], CC(C)CSC[C@@H]1O[C@H](n2cnc3c(N)nccc32)[C@H](O)[C@@H]1O 3.85% [at 11.4 µM], Cc1cc([N+](=O)[O-])c(C)c(Br)c1C 20.3% [at 11.4 µM], CN(C)CC(C)(C)CN1c2ccccc2Sc2ccccc21 -2.35% [at 11.4 µM], Cc1ccccc1-c1ccc2ncnc(N3CCNCC3)c2c1 4.82% [at 2.29 µM], N#Cc1cccc(-c2cncnc2-n2ccnc2)c1 12.2% [at 2.29 µM], c1ccc(CCc2cccnc2)nc1 -6.59% [at 11.4 µM], O=C1C[C@@H](O)[C@@H](O)[C@H]2[C@@H]3C(=O)N(Cc4ccccc4)C(=O)[C@@H]3CC[C@H]12 -2.13% [at 11.4 µM], COc1ccccc1-c1nccc(-n2ccnc2)n1 6.88% [at 2.29 µM], Cc1ccc2nc(N/N=C\c3cccc(C)n3)cc(C)c2c1 7.2% [at 11.4 µM], O=c1c2ccccc2sc2c(CO)ccc(NCCN3CCCCC3)c12 17.3% [at 11.4 µM], C=CC1=C[C@@H](O)C2OC2C12OCCCO2 (some centres not stated) 12.2% [at 11.4 µM]
